Measured values from PubChem BioAssay (Tox21).
Inconclusive results are not listed. Active and inactive are the calls of the source. Unless noted, calls follow the shape of the dose curve; as a rule, active = well fitted curve in the direction sought with a large enough effect in the repeat runs; inconclusive = weak or mixed curves; inactive = no such curve, though single readings can be large; an effect the other way counts as inactive or inconclusive.

Experiments:
[1] = qHTS RealTime-Glo MT Cell Viability Assay in HEK293 cells - 0 hour (AID 1224880); also: top concentration of the series differs between compounds; nearly all actives have a fitted effect of over 45% in size
Summary of the method: (§1)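 Nonlytic bioluminescent viability monitoring. HEK293 at 600 cells/well with reagent; 5 h settle; compound transfer by pintool; plates held at 37 C and read at set time points.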

[2] = A CellTox Green Cytotoxicity Assay to monitor cytotoxicity in HepG2 cells - 0 hour (AID 1224882); also: nearly all actives have a fitted effect of over 35% in size
Summary of the method: (§2)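 Real-time, homogeneous cytotoxicity readout: dead-cell DNA staining by CellTox Green in HepG2 monolayers, fluorescence measured at timed intervals up to 40 h of continuous compound exposure.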

[3] = A CellTox Green Cytotoxicity Assay to monitor cytotoxicity in HepG2 cells - 32 hour (AID 1224883); also: nearly all actives have a fitted effect of over 50% in size
Summary of the method: as §2

[4] = A CellTox Green Cytotoxicity Assay to monitor cytotoxicity in HEK293 cells - 8 hour (AID 1224884); also: nearly all actives have a fitted effect of over 35% in size; also: potency is read from the fitted curve at half-maximal effect
Summary of the method: (§3)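 Cytotoxicity was tracked continuously in HEK293 cells by a DNA-binding dye excluded from viable cells. Compounds were transferred in DMSO 5 h after seeding; fluorescence was recorded at intervals up to 40 h.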

[5] = qHTS RealTime-Glo MT Cell Viability Assay in HepG2 cells - 16 hour (AID 1224885); also: nearly all actives have a fitted effect of over 50% in size
Summary of the method: (§4)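 Cells + NanoLuc/prosubstrate dispensed (600 cells/well) → 5 h at 37 C/5% CO2 → compounds in DMSO transferred → 40 h incubation at 37 C, luminescence read at 0, 8, 16, 24, 32, 40 h.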

[6] = qHTS RealTime-Glo MT Cell Viability Assay in HEK293 cells - 24 hour (AID 1224886); also: nearly all actives have a fitted effect of over 50% in size; also: potency is read from the fitted curve at half-maximal effect; as to activity change, negative = cytotoxicity: top concentration of the series differs between compounds
Summary of the method: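 Tox21 10K qHTS, HEK293, 600 cells/well, RealTime-Glo reagent co-dispensed with cells; 5 h preincubation, compound by pintool, 37 C, luminescence at 0–40 h.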

[7] = qHTS RealTime-Glo MT Cell Viability Assay in HEK293 cells - 8 hour (AID 1224887); also: nearly all actives have a fitted effect of over 50% in size; also: potency is read from the fitted curve at half-maximal effect; as to activity change, negative = cytotoxicity: top concentration of the series differs between compounds
Summary of the method: as §1

[8] = A CellTox Green Cytotoxicity Assay to monitor cytotoxicity in HEK293 cells - 16 hour (AID 1224888); also: nearly all actives have a fitted effect of over 35% in size
Summary of the method: as §3

[9] = qHTS RealTime-Glo MT Cell Viability Assay in HepG2 cells - 0 hour (AID 1224889); also: nearly all actives have a fitted effect of over 50% in size
Summary of the method: as §4

[10] = A CellTox Green Cytotoxicity Assay to monitor cytotoxicity in HepG2 cells - 8 hour (AID 1224890); also: nearly all actives have a fitted effect of over 45% in size
Summary of the method: as §2

[11] = qHTS assay to identify small molecule antagonists of the estrogen receptor alpha (ER-alpha) signaling pathway using the BG1 cell line in the presence of 0.1 nM 17-beta-estradiol - cell viability counter screen (AID 1259241); also: nearly all actives have a fitted effect of over 40% in size
Summary of the method: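 Estradiol-stimulated (0.1 nM) VM7Luc4E2 cells exposed to compounds 22 hr; viability measured by fluorescence of cleaved CellTiter-Fluor substrate after 30 min.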

[12] = qHTS assay to identify small molecule antagonists of the androgen receptor (AR) signaling pathway using the MDA cell line in the presence of 0.5 nM R1881 - cell viability counter screen (AID 1259242); also: nearly all actives have a fitted effect of over 45% in size
Summary of the method: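 Cytotoxicity toward MDA-kb2 cells is measured by CellTiter-Fluor live-cell protease fluorescence after 16 hr compound exposure at 37C in the presence of 0.5 nM R1881 stimulator.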

[13] = biological target: Androgen receptor (Homo sapiens) (UniProt P10275); assay: qHTS assay to identify small molecule antagonists of the androgen receptor (AR) signaling pathway using the MDA cell line in the presence of 0.5 nM R1881 (AID 1259243); also: nearly all actives have a fitted effect of over 50% in size
Summary of the method: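 Steps: seed MDA-kb2 cells, incubate 5 hr at 37C; pin-transfer compounds in DMSO; add R1881 to 0.5 nM final; incubate 16 hr; add ONE-Glo, wait 30 min at room temperature; read luminescence.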

[14] = qHTS assay to identify small molecule HDAC inhibitors (AID 1259364); also: nearly all actives have a fitted effect of over 45% in size; also: potency is read from the fitted curve at half-maximal effect; as to activity change, negative = inhibition: top concentration of the series differs between compounds
Summary of the method: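 Homogeneous cell-based luminescent assay of endogenous class I/II HDAC activity; HCT-116 cells, 2 h compound exposure, 30 min HDAC-Glo development at RT.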

[15] = qHTS assay to identify small molecule HDAC inhibitors - cell viability counter screen (AID 1259365)
Summary of the method: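 After overnight seeding at 1,500 cells per well, wild-type HCT-116 cultures took up compounds in DMSO for 2hr at 37 C. Viable cell content came from luminescence with CellTiter-Glo.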

[16] = qHTS assay to identify small molecule agonists of the sonic hedgehog signaling (Shh) pathway - cell viability counter screen (AID 1259366); also: nearly all actives have a fitted effect of over 50% in size
Summary of the method: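 Same-well cytotoxicity read. Gli1-Luc reporter 3T3 cells; compounds 24hr, 37C/5% CO2; CellTiter-Fluor fluorescence.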

[17] = qHTS assay to identify small molecule antagonists of the sonic hedgehog signaling (Shh) pathway - cell viability counter screen (AID 1259367); also: nearly all actives have a fitted effect of over 55% in size
Summary of the method: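 Seed 3T3 Gli1-Luc cells at 2,000 per well; incubate 4 hr; add compound in DMSO, then conditioned medium; incubate at 37C with 5% CO2; add CellTiter-Fluor after 23 hr; read fluorescence 1 hr later.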

[18] = biological target: Estrogen receptor (Homo sapiens) (UniProt P03372); assay: qHTS assay to identify small molecule antagonists of the estrogen receptor alpha (ER-alpha) signaling pathway using the BG1 cell line in the presence of 0.1 nM 17-beta-estradiol (AID 1259244); also: nearly all actives have a fitted effect of over 50% in size; also: potency is read from the fitted curve at half-maximal effect
Summary of the method: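 After 5 days in hormone-depleted medium (charcoal-stripped serum, no phenol red), VM7Luc4E2 cells were seeded, incubated 24 h, then co-treated with compound and 0.1 nM (final) estradiol for 22 h before luminescence detection.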

[19] = qHTS assay to identify small molecule phospholipidosis (PLD) inducers (AID 1259344; active = well fitted curve in the direction sought with a large enough effect; an effect the other way counts as inactive or inconclusive)
Summary of the method: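 Quantitative HTS in HepG2: compound plus LipidTOX Red dye for 24 h, paraformaldehyde fixation with Hoechst 33342, widefield high-content imaging; amiodarone as positive and DMSO as negative control.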

[20] = A CellTox Green Cytotoxicity Assay to monitor cytotoxicity in HEK293 cells - 32 hour (AID 1224881); also: nearly all actives have a fitted effect of over 40% in size
Summary of the method: as §3
% is scaled to controls: 0 for no effect and ±100 for the full control effect.

Sequence of Estrogen receptor (Homo sapiens) (P03372 whole entry, looked up): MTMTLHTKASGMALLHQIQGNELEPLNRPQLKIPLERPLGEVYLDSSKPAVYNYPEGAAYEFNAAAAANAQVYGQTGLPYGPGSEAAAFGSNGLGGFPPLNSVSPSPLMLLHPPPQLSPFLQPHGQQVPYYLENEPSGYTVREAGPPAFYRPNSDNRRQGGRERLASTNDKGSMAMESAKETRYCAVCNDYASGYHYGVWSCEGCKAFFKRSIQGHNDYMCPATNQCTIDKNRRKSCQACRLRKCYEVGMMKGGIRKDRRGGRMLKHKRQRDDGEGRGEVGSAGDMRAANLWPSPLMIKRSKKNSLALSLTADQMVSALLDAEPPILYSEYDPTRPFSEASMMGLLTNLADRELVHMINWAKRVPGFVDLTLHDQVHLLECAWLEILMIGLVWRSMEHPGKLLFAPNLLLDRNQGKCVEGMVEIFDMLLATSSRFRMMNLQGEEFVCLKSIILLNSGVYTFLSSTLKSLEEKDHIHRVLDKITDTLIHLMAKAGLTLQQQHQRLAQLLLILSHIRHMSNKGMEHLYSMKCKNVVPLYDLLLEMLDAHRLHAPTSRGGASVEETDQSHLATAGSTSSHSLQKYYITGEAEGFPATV
Sequence of Androgen receptor (Homo sapiens) (P10275 whole entry, looked up): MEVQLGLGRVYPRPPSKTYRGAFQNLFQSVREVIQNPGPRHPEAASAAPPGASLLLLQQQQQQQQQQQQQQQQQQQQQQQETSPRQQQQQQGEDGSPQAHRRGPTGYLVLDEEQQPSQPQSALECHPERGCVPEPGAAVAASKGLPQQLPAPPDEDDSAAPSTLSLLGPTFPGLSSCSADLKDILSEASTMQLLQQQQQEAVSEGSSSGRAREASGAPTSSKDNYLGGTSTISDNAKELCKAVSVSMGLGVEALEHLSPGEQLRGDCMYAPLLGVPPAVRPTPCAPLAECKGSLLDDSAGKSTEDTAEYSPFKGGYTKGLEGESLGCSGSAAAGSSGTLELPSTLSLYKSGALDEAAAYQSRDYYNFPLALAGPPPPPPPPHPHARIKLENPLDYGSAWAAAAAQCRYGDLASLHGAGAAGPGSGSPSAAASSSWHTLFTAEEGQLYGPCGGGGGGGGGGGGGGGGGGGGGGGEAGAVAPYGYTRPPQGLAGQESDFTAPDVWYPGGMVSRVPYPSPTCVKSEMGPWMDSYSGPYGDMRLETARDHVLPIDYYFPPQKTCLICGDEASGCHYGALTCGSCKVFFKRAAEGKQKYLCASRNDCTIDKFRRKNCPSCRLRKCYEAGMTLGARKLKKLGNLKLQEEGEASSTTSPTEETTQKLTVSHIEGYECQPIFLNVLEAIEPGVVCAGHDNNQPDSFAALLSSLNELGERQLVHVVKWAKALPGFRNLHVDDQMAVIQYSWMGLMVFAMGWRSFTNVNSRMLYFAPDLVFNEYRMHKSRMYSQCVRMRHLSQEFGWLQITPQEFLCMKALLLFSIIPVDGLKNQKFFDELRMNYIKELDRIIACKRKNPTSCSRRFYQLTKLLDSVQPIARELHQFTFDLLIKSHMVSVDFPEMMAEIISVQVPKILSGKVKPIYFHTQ

Nc1c(I)cc(I)c(C(=O)N(CCC(=O)O)c2ccccc2)c1I
inactive: Potency [1] | Potency [2] | Potency [3] | Potency [4] | Potency [5] | Potency [6] | Potency [7] | Potency [8] | Potency [9] | Potency [10] | Potency [11] | Potency [12] | Potency [13] | Potency [14] | Potency [15] | Potency [16] | Potency [17]

CC1CN(c2cc3c(cc2F)c(=O)c(C(=O)O)cn3-c2ccc(F)cc2F)CCN1 (stereo not drawn)
inactive: activity change, negative = cytotoxicity [1] 15.1% [at 6.97 µM] | cytotoxicity [2] 5.97% [at 6.97 µM] | cytotoxicity increase [3] 0.181% [at 6.97 µM] | cytotoxicity increase [4] 1.21% [at 6.97 µM] | activity change, negative = cytotoxicity [6] 6.23% [at 6.97 µM] | activity change, negative = cytotoxicity [7] 7.56% [at 6.97 µM] | activity change [8] -0.883% [at 6.97 µM, hits give high values] | activity change, negative = cytotoxicity [9] -3.32% [at 6.97 µM] | cytotoxicity increase [10] -0.506% [at 6.97 µM] | activity change, negative = cytotoxicity [11] 6.15% [at 8.39 µM] | viability change, negative = cytotoxic [12] 6.65% [at 8.39 µM] | activity change, negative = inhibition [18] -1% [at 8.39 µM] | outcome [19] | activity change, negative = inhibition [14] -3.12% [at 8.39 µM] | activity change, negative = cytotoxicity [15] -1.14% [at 8.39 µM] | viability change, negative = cytotoxic [16] -8.68% [at 8.39 µM] | viability change, negative = cytotoxic [17] 5.63% [at 8.39 µM]

CO[C@H]1O[C@H](CO)[C@@H](O)[C@H](O)[C@H]1O
inactive: Potency [1] | Potency [2] | Potency [3] | Potency [4] | Potency [5] | Potency [6] | Potency [7] | Potency [8] | Potency [9] | Potency [10] | Potency [11] | Potency [12] | Potency [14] | Potency [15] | Potency [16] | Potency [17]

Cc1ccccc1N1C(=O)c2cc(S(N)(=O)=O)c(Cl)cc2NC1C (stereo not drawn)
inactive: Potency [1] | Potency [20] | Potency [3] | Potency [5] | Potency [6] | Potency [7] | Potency [8] | Potency [9] | Potency [10] | Potency [11] | Potency [12] | outcome [19] | Potency [14] | Potency [15] | Potency [16] | Potency [17]

CCC(C(=O)OCCN(CC)CC)c1ccccc1 (stereo not drawn)
inactive: Potency [1] | Potency [20] | Potency [4] | Potency [6] | Potency [7] | Potency [8] | Potency [9] | Potency [10] | Potency [11] | Potency [12] | Potency [13] | Potency [18] | outcome [19] | Potency [14] | Potency [15] | Potency [16] | Potency [17]

CC(C)(O)c1ccccc1CC[C@@H](SCC1(CC(=O)O)CC1)c1cccc(/C=C/c2ccc3ccc(Cl)cc3n2)c1
inactive: Potency [1] | Potency [2] | Potency [3] | Potency [4] | Potency [5] | Potency [6] | Potency [7] | Potency [8] | Potency [9] | Potency [10] | Potency [11] | Potency [12] | Potency [13] | outcome [19] | Potency [14] | Potency [15] | Potency [16] | Potency [17]

CCCCN(CCCC)C(=S)SSC(=S)N(CCCC)CCCC
inactive: Potency [1] | Potency [2] | Potency [3] | Potency [4] | Potency [5] | Potency [8] | Potency [9] | Potency [10] | Potency [11] | Potency [12] | Potency [18] | Potency [14] | Potency [15] | Potency [17]
active: Potency [6] 48.5 µM | Potency [7] 34.3 µM

C=C(C)C(=O)OCCOC(=O)CC(C)=O
inactive: Potency [1] | Potency [20] | Potency [3] | Potency [7] | Potency [8] | Potency [9] | Potency [10] | Potency [11] | Potency [12] | Potency [14] | Potency [15] | Potency [16] | Potency [17]

ON(Cc1ccccc1)Cc1ccccc1
inactive: Potency [1] | Potency [20] | Potency [3] | Potency [5] | Potency [6] | Potency [7] | Potency [8] | Potency [9] | Potency [10] | Potency [11] | Potency [12] | Potency [14] | Potency [15] | Potency [16] | Potency [17]

CC(=O)Oc1ccc(C(=C2CCCCC2)c2ccc(OC(C)=O)cc2)cc1
inactive: Potency [1] | Potency [2] | Potency [3] | Potency [4] | Potency [5] | Potency [6] | Potency [7] | Potency [8] | Potency [9] | Potency [10] | Potency [11] | Potency [12] | Potency [18] | outcome [19] | Potency [14] | Potency [15] | Potency [16] | Potency [17]

O=S1OCCO1
inactive: Potency [1] | Potency [20] | Potency [4] | Potency [5] | Potency [6] | Potency [7] | Potency [8] | Potency [9] | Potency [10] | Potency [11] | Potency [12] | Potency [14] | Potency [15] | Potency [16] | Potency [17]

C=CC(=C)CCCC(C)(C)OC(C)=O
inactive: Potency [1] | Potency [20] | Potency [3] | Potency [6] | Potency [7] | Potency [8] | Potency [9] | Potency [10] | Potency [11] | Potency [12] | Potency [13] | Potency [14] | Potency [15] | Potency [16] | Potency [17]

Cc1oc(C)c(C(=O)Nc2ccccc2)c1C
inactive: Potency [1] | Potency [2] | Potency [3] | Potency [4] | Potency [8] | Potency [9] | Potency [10] | Potency [11] | Potency [12] | Potency [15] | Potency [16] | Potency [17]
active: Potency [6] 34.7 µM | Potency [18] 24.3 µM | Potency [14] 27.3 µM

Cc1cnc(C)c(C)n1
active: Potency [4] 51.3 µM
inactive: Potency [1] | Potency [20] | Potency [3] | Potency [6] | Potency [7] | Potency [9] | Potency [10] | Potency [11] | Potency [12] | Potency [14] | Potency [15] | Potency [16] | Potency [17]

Cc1nc2ccccn2c(=O)c1CCN1CCC(C(=O)c2ccc(F)cc2)CC1
active: Potency [6] 7.56 µM | Potency [7] 8.49 µM
inactive: Potency [1] | Potency [2] | Potency [3] | Potency [4] | Potency [8] | Potency [9] | Potency [10] | Potency [11] | Potency [12] | outcome [19] | Potency [14] | Potency [15] | Potency [16] | Potency [17]
